PKA-R2B act: activators of PKA-R2B holoenzyme, primary screen, biochemical, fluorescence polarization, Cy5-IP20, human. PKA-R2B holoenzyme dissociation; R2B truncated from residue 108, S112A mutant; 0% DMSO only, 100% 113 µM cGMP. activation, % at 11.4 µM. hit rate 0.079% among 340,000. AID 504700, 2011;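 active = activation above a cutoff set at the mean over all compounds plus 3 SD, cut at about 18% in these data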;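 note: higher means more holoenzyme dissociation and a rise in polarization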
Target sequence (P31323 whole entry, looked up, other chains not shown, the tested form may be a part): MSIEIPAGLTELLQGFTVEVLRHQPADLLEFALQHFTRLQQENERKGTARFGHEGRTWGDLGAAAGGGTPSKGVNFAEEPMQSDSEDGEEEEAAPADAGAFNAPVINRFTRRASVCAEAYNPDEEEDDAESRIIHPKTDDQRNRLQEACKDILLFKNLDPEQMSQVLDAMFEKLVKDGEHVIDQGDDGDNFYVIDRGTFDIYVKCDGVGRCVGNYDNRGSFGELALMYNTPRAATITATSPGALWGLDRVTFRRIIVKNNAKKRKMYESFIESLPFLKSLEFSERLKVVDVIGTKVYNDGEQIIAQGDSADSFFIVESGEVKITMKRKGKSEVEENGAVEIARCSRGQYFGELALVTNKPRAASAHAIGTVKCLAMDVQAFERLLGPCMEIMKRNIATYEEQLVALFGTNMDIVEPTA
PG9 Ab binder: binders of HIV-1 gp120 antibody PG9, primary screen, biochemical, TR-FRET | HIV-1 gp120 / PG9 antibody interaction | TR-FRET gp120-PG9 antibody binding | inhibition, % at 6.7 µM | hit rate 0.43% among 360,000 | AID 624416, 2012; in the data active = inhibition above about 8.5%
PKA-R1A activ: activators of PKA-R1A holoenzyme, primary screen, biochemical, fluorescence polarization, Cy5-IP20, bovine R1A, mouse PKAc; cAMP-dependent protein kinase type I-alpha regulatory subunit (Bos taurus) + …; PKA-R1A dissociation; scaled: DMSO 0%, 113 µM cGMP 100%; activation, % at 11.4 µM; hit rate 0.083% among 340,000;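 active = percent activation above the mean of all tested compounds plus 3 SD, cut at about 19% in these data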;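 note: higher means more PKAc released from R1A so a rise in polarization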
Rev-erbA mod: modulators of Rev-erb alpha DNA binding, primary screen, biochemical, FITC-DNA, fluorescence polarization, uHTS | AID 1259318, 2017 | activity, % at 10 µM | hit rate 0.79% among 370,000 | Rev-erbα–FITC-DNA binding, 90 min;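 active = activity above about 14%, limit read from the data; passing the limit was not always enough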
PG9 binder conf: binders of anti-gp120 antibody PG9, confirmation, biochemical, TR-FRET; shares compounds with PG9 Ab binder; TR-FRET PG9 antibody binding; inhibition, % at 6.7 µM; hit rate 90% among 1,500; AID 651571, 2012; in the data active = inhibition above about 9%
PGV04 counter: binders of control antibody PGV04, counter-screen for PG9 antibody binder project, biochemical, TR-FRET, distinct HIV envelope site; shares compounds with PG9 Ab binder; TR-FRET PGV04 antibody-gp120 binding; inhibition, % at 6.7 µM; hit rate 95% among 1,500; AID 651604, 2012; in the data active = inhibition above about 9.5%
NR1D1 mod conf: modulators of Rev-erb alpha DNA binding, confirmation, biochemical, FITC-DNA, fluorescence polarization, single point | shares compounds with Rev-erbA mod | 90 min | activation, % at 25 µM | hit rate 61% among 3,000 | AID 1259319, 2017;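 active = activation at or above a set limit, or at least 3 SD above the negative control mean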
RORg counter: modulation of RORgamma DNA binding, dose response, counter-screen for Rev-erb alpha modulator project, biochemical, fluorescence polarization, FITC-DNA; shares compounds with Rev-erbA mod; purified RORgamma protein-FITC-DNA binding; IC50, µM; hit rate 8% among 910; AID 1259320, 2017;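 active = Compounds whose fitted half-maximal concentration for disrupting protein-DNA binding is below 10 micromolar; the record names Rev-erb in its text, so the target is in doubt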
Each line names hits and unclear results; the compound was inactive in the other large screens (follow-up assays come after a bar, where shown). A selection: hits, their analogues and other compounds. The true share with any hit is near 1.2%.

CC[C@H]1/C(=C/c2ccccc2)N2C(=O)C[C@H](c3ccccc3)N=C2N1C	none (no result: PKA-R2B act, PG9 Ab binder, PKA-R1A activ)
O=C(CCCn1c(=S)[nH]c2cc3c(cc2c1=O)OCO3)NCc1cccc(Cl)c1	PG9 Ab binder 17.4, Rev-erbA mod 48.4 | PG9 binder conf 13.1 | PGV04 counter 22.6 | NR1D1 mod conf 29.9 | RORg counter inactive
CCOC(=O)c1cc2sc(C)cc2n1CC(=O)NCc1ccc(F)cc1	PG9 Ab binder 59, Rev-erbA mod 27 | PG9 binder conf 49 | PGV04 counter 75 | NR1D1 mod conf inactive
O=C(Cn1cnc2sc(-c3ccccc3)cc2c1=O)NCCc1ccccc1	PG9 Ab binder 9.1, Rev-erbA mod 65 | PG9 binder conf 40 | PGV04 counter 60 | NR1D1 mod conf 28
COC(=O)[C@]12C[C@H](CC(=O)NCc3ccccc3)C(=O)N(Cc3ccco3)C1=C[C@H](C(C)C)O[C@@H]2C1CC1	none (no result: PKA-R2B act, PG9 Ab binder, PKA-R1A activ)
Cc1ccc2c(c1)C1CS(=O)(=O)N(CC(C)C)CN1C2 (stereo not given)	none (no result: PKA-R2B act, PG9 Ab binder, PKA-R1A activ)
Cc1sc2nc(Cc3ccccc3)[nH]c(=O)c2c1-c1ccccc1	PG9 Ab binder 35, Rev-erbA mod 70 | PG9 binder conf 44 | PGV04 counter 65 | NR1D1 mod conf 87 | RORg counter inactive
COC1C(CO)OC(n2c3c(Cl)cccc3c3c4c(c5c6cccc(Cl)c6[nH]c5c32)C(=O)NC4=O)C(O)C1O (stereo not given)	PG9 Ab binder 72, Rev-erbA mod 111 | PG9 binder conf 56 | PGV04 counter 68 | NR1D1 mod conf 173 | RORg counter inactive
CCOC(=O)c1sc(NC(=O)CN(CC)CC)c(C(=O)OCC)c1C	PG9 Ab binder 17.0, Rev-erbA mod 43.1 | PG9 binder conf inactive | PGV04 counter inactive | NR1D1 mod conf inactive
Cc1cc(-n2c(SCC(=O)NCc3cccs3)nc3n[nH]c(C)c3c2=N)ccc1Cl	PG9 Ab binder 38, Rev-erbA mod 43 | PG9 binder conf 33 | PGV04 counter 44 | NR1D1 mod conf 28
CCN(CC)c1ccc(/C=C(/C#N)C(=O)NC(C)C)o1	none
Cc1cc(C)cc(N(CC(=O)NC2CCC(C)CC2)S(=O)(=O)c2ccc(Br)s2)c1 (stereo not given)	none (no result: PKA-R2B act, PG9 Ab binder, PKA-R1A activ)
COc1ccc(-n2nc(C(=O)NCC(=O)Nc3cccc(Cl)c3)c3ccccc3c2=O)cc1OC	PG9 Ab binder 39, Rev-erbA mod 289 | PG9 binder conf 35 | PGV04 counter 66 | NR1D1 mod conf 273 | RORg counter inactive
COc1cccc(NC(=O)CSc2nc3n[nH]c(C)c3c(=N)n2-c2cccc(OC)c2)c1	none
COc1cc2cc(Br)cc(Br)c2nc1C	PG9 Ab binder 47.5, Rev-erbA mod 36.6 | PG9 binder conf 39.7 | PGV04 counter 53.7 | NR1D1 mod conf 22.2
COc1ccc(NC(=O)c2sc3cc(C(F)(F)F)cnc3c2-c2cccs2)cc1	PG9 Ab binder 9.6, Rev-erbA mod 112 | PG9 binder conf 18 | PGV04 counter 71 | NR1D1 mod conf 73 | RORg counter inactive
O=C(Nc1ccc2oc(-c3cccc(F)c3)nc2c1)c1ccccc1F	PG9 Ab binder 16, Rev-erbA mod 82 | PG9 binder conf 40 | PGV04 counter 59 | NR1D1 mod conf 42 | RORg counter inactive

Compound activity (PubChem)
